Among all 5,500 compounds or so, about 2,000 (36%) were called active. About 18% were inconclusive and are not listed. Cut-off read from the data, not from the text of the source: active = normalized growth mostly below about 0.91 (no sharp cut-off); inconclusive = no clear call, values can overlap the other calls; inactive = mostly above about 0.92. The list shows a part of the results.
Assay: chemical genetic growth profiling, strain panel (AID 1159580);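 note: tested at 20 µM; growth read once vehicle control cultures reached saturation at 30 °C; 1 = growth at the plate median or of vehicle wells; lower values mean less growth of the strain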
Conditions: S. cerevisiae deletion strains, growth OD

Measured: normalized growth

CN1C2CCC1CC(OC(=O)c1c[nH]c3ccccc13)C2 (stereo unspecified)
inactive: locus YAL040C, strain CLN3, hits give low values 0.995 | locus YCL061C, strain MRC1 (second series), hits give low values 1 | locus YDR363W, strain ESC2, hits give low values 1.01 | locus YER002W, strain NOP16, hits give low values 0.994 | locus YGR078C, strain PAC10, hits give low values 1.02 | locus YJR075W, strain HOC1, hits give low values 1 | locus YMR263W, strain SAP30, hits give low values 1 | locus YMR307W, strain GAS1, hits give low values 1.01 | locus YNL128W, strain TEP1, hits give low values 0.995 | locus YNL153C, strain GIM3, hits give low values 1.01 | locus YNL175C, strain NOP13, hits give low values 1 | locus YNL197C, strain WHI3, hits give low values 1.02 | locus YNL224C, strain SQS1, hits give low values 0.985 | locus YNL322C, strain KRE1, hits give low values 1.03 | locus YOR083W, strain WHI5 (second series), hits give low values 1.01 | locus YPL055C, strain LGE1, hits give low values 1.02

Reference: PubChem BioAssay AID1159580 (chemical genetic matrix, 2015)
